PubChem BioAssay (NCATS)
Inconclusive results are not listed. The source made the active and inactive calls. Calls follow the shape of the dose curve; as a rule, active = well fitted curve in the direction sought with a large enough effect; inconclusive = small, poorly fitted or top-dose-only effect, or another doubt; inactive = no such curve, though single readings can be large; an effect the other way counts as inactive or inconclusive.

Experiments:
[1] = qHTS of pediatric cancer cell lines to identify multiple opportunities for drug repurposing: Primary screen for NB1643 cells (AID 1347099); conditions: NB1643 neuroblastoma viability, CellTiter-Glo luminescence, 48 h; series mostly up to 46 µM; also: nearly all actives have a fitted effect of over 50% in size; also: potency is read from the fitted curve at half-maximal effect
Summary of the method: (§1)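 Plated cells (500-1,000 per well, growth media) were allowed to settle for 5 hours, treated with compound dilutions for 48 hours, then lysed with CellTiter-Glo for 15 min at room temperature before luminescence reading.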

[2] = qHTS of pediatric cancer cell lines to identify multiple opportunities for drug repurposing: Primary screen for LAN-5 cells (AID 1347100); conditions: LAN-5 neuroblastoma viability, CellTiter-Glo luminescence, 48 h; series mostly up to 46 µM; also: potency is read from the fitted curve at half-maximal effect
Summary of the method: (§2)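 Cells (500-1,000/well) in growth media were settled 5 h at 37 degrees C, then given compounds for 48 h. Viability was read as CellTiter-Glo luminescence. Primary runs used MIPE at 11 points (0.78 nM-46 µM) and NPC at 8 points (0.59 nM-46 µM); follow-ups used 11 points.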

[3] = qHTS of pediatric cancer cell lines to identify multiple opportunities for drug repurposing: Primary screen for BT-12 cells (AID 1347101); conditions: BT-12 viability, CellTiter-Glo luminescence, 48 h; series mostly up to 57.3 µM; also: nearly all actives have a fitted effect of over 25% in size; also: potency is read from the fitted curve at half-maximal effect
Summary of the method: (§3)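 Cells (500-1,000/well) rested 5 h, then received compounds for 48 h; metabolically active cells were measured by CellTiter-Glo luminescence. Final concentrations spanned up to 46 µM (MIPE, 11-point) or 0.59 nM-46 µM (NPC, 8-point) in primary screens, 11-point in follow-ups.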

[4] = qHTS of pediatric cancer cell lines to identify multiple opportunities for drug repurposing: Primary screen for Rh18 cells (AID 1347102); conditions: Rh18 rhabdomyosarcoma viability, CellTiter-Glo luminescence, 48 h; series mostly up to 46 µM; also: nearly all actives have a fitted effect of over 65% in size; also: potency is read from the fitted curve at half-maximal effect
Summary of the method: as §2

[5] = qHTS of pediatric cancer cell lines to identify multiple opportunities for drug repurposing: Primary screen for OHS-50 cells (AID 1347103); conditions: OHS-50 osteosarcoma viability, CellTiter-Glo luminescence, 48 h; series mostly up to 57.3 µM; also: nearly all actives have a fitted effect of over 40% in size; also: potency is read from the fitted curve at half-maximal effect
Summary of the method: as §3

[6] = qHTS of pediatric cancer cell lines to identify multiple opportunities for drug repurposing: Primary screen for RD cells (AID 1347104); conditions: RD rhabdomyosarcoma viability, CellTiter-Glo luminescence, 48 h; series mostly up to 46 µM; also: nearly all actives have a fitted effect of over 55% in size; also: potency is read from the fitted curve at half-maximal effect
Summary of the method: as §1

[7] = qHTS of pediatric cancer cell lines to identify multiple opportunities for drug repurposing: Primary screen for MG 63 (6-TG R) cells (AID 1347105); conditions: MG 63 (6-TG R) viability, CellTiter-Glo, 48 h; series mostly up to 46 µM; also: nearly all actives have a fitted effect of over 50% in size; also: potency is read from the fitted curve at half-maximal effect
Summary of the method: as §1

[8] = qHTS of pediatric cancer cell lines to identify multiple opportunities for drug repurposing: Primary screen for control Hh wild type fibroblast cells (AID 1347106); conditions: Hh wild-type fibroblast viability, CellTiter-Glo luminescence, 48 h; series mostly up to 46 µM;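 also: a drop in luminescence marks cytotoxicity and a rise apparent proliferation; nearly all actives have a fitted effect of over 55% in size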
Summary of the method: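 Viability after 48 h compound treatment at 37C, 500-1,000 cells/well, read as ATP luminescence with CellTiter-Glo. Primary screens used 11-point (MIPE, 0.78 nM-46 µM) or 8-point (NPC, 0.59 nM-46 µM) final concentrations; follow-up screens used 11-point dilutions.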

[9] = qHTS of pediatric cancer cell lines to identify multiple opportunities for drug repurposing: Primary screen for Rh30 cells (AID 1347107); conditions: Rh30 rhabdomyosarcoma viability, CellTiter-Glo luminescence, 48 h; series mostly up to 46 µM; also: nearly all actives have a fitted effect of over 75% in size
Summary of the method: as §2

[10] = qHTS of pediatric cancer cell lines to identify multiple opportunities for drug repurposing: Primary screen for SK-N-SH cells (AID 1347098); conditions: SK-N-SH viability, CellTiter-Glo luminescence, 48 h; series mostly up to 57 µM; also: nearly all actives have a fitted effect of over 65% in size; also: potency is read from the fitted curve at half-maximal effect
Summary of the method: as §3

[11] = qHTS of pediatric cancer cell lines to identify multiple opportunities for drug repurposing: Primary screen for Rh41 cells (AID 1347108); conditions: Rh41 rhabdomyosarcoma viability, CellTiter-Glo luminescence, 48 h; series mostly up to 46 µM; also: nearly all actives have a fitted effect of over 70% in size; also: potency is read from the fitted curve at half-maximal effect
Summary of the method: as §1

[12] = qHTS of pediatric cancer cell lines to identify multiple opportunities for drug repurposing: Confirmatory screen for NB1643 cells (AID 1347109); conditions: NB1643 neuroblastoma cell viability; series mostly up to 45.9 µM; also: nearly all actives have a fitted effect of over 45% in size; also: potency is read from the fitted curve at half-maximal effect
Summary of the method: as §2

[13] = qHTS of pediatric cancer cell lines to identify multiple opportunities for drug repurposing: Confirmatory screen for A673 cells (AID 1347110); conditions: A673 Ewing sarcoma cell viability; series mostly up to 45.9 µM;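 also: cells exposed to compound for 48 h before the viability read; nearly all actives have a fitted effect of over 65% in size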; also: potency is read from the fitted curve at half-maximal effect
Summary of the method: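 Cells plated at 500-1,000/well were treated five hours later with multi-point dilutions up to 46 µM final. After two days, CellTiter-Glo was added and luminescence read.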

[14] = qHTS of pediatric cancer cell lines to identify multiple opportunities for drug repurposing: Confirmatory screen for SK-N-MC cells (AID 1347111); conditions: SK-N-MC cell viability; series mostly up to 45.9 µM;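 also: potency is read from the fitted curve at half-maximal effect; cells exposed to compound for 48 h before the readout; nearly all actives have a fitted effect of over 70% in size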
Summary of the method: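 Metabolically active cells were quantified by ATP-dependent luminescence (CellTiter-Glo, 15 min at room temperature) following 48 h treatment. Cells had been plated at 500-1,000 per well and settled for 5 h beforehand.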

[15] = qHTS of pediatric cancer cell lines to identify multiple opportunities for drug repurposing: Confirmatory screen for BT-12 cells (AID 1347112); conditions: BT-12 rhabdoid tumor cells, viability; series mostly up to 45.9 µM; also: nearly all actives have a fitted effect of over 55% in size; also: potency is read from the fitted curve at half-maximal effect
Summary of the method: as §2

[16] = qHTS of pediatric cancer cell lines to identify multiple opportunities for drug repurposing: Confirmatory screen for DAOY cells (AID 1347114); conditions: DAOY medulloblastoma cells viability, cytotoxicity qHTS; series mostly up to 45.9 µM; also: potency is read from the fitted curve at half-maximal effect; nearly all actives have a fitted effect of over 65% in size
Summary of the method: (§4)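 Viability measured as metabolically active cells via CellTiter-Glo luminescence following 48 hours of compound exposure, 11-point dilutions in confirmatory testing. 500-1,000 cells/well plated 5 hours before dosing; controls were DMSO and 2.3 µM bortezomib.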

[17] = qHTS of pediatric cancer cell lines to identify multiple opportunities for drug repurposing: Confirmatory screen for BT-37 cells (AID 1347117); conditions: BT-37 pediatric cancer cells, viability; series mostly up to 45.9 µM; also: nearly all actives have a fitted effect of over 55% in size; also: potency is read from the fitted curve at half-maximal effect
Summary of the method: as §2

[18] = qHTS of pediatric cancer cell lines to identify multiple opportunities for drug repurposing: Confirmatory screen for LAN-5 cells (AID 1347113); conditions: LAN-5 neuroblastoma cell viability; series mostly up to 45.9 µM; also: nearly all actives have a fitted effect of over 65% in size
Summary of the method: as §2

[19] = qHTS of pediatric cancer cell lines to identify multiple opportunities for drug repurposing: Confirmatory screen for NB-EBc1 cells (AID 1347115); conditions: NB-EBc1 neuroblastoma cells, viability (cytotoxicity); series mostly up to 45.9 µM;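 also: cells exposed to compound for 48 h before the viability read; nearly all actives have a fitted effect of over 45% in size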
Summary of the method: as §2

[20] = qHTS of pediatric cancer cell lines to identify multiple opportunities for drug repurposing: Confirmatory screen for SJ-GBM2 cells (AID 1347116); conditions: SJ-GBM2 glioblastoma cells, viability; series mostly up to 45.9 µM; also: nearly all actives have a fitted effect of over 60% in size
Summary of the method: as §4

Measured: Potency

CCN(CC)C(=O)[C@@H]1C=C2c3cccc4[nH]cc(c34)C[C@H]2N(C)C1
inactive: [1] | [3] | [4] | [5] | [6] | [7] | [8] | [9]
active: [2] 71.3 µM

C[C@]12CC[C@H]3[C@@H](CC[C@@]45O[C@H]4C(O)=C(C#N)C[C@]35C)[C@H]1CC[C@H]2O
active: [10] 12.1 µM | [1] 13.2 µM | [2] 16.6 µM | [6] 29.6 µM | [11] 20.9 µM
inactive: [4] | [5] | [8]

NNc1ccccc1
inactive: [10] | [1] | [4] | [5] | [6] | [7] | [8] | [9] | [11]

CC(C)c1c(CN(C)C(C)Cc2ccccc2)n(C)n(-c2ccccc2)c1=O (stereo unspecified)
inactive: [10] | [1] | [2] | [4] | [5] | [6] | [8] | [9] | [11]

O=c1c(C2CC(c3ccc(-c4ccc(Br)cc4)cc3)Cc3ccccc32)c(O)sc2ccccc12 (stereo unspecified)
active: [1] 10.6 µM | [2] 10.6 µM
inactive: [4] | [8]

COc1cc(CCN)cc(OC)c1OC
inactive: [1] | [2] | [4] | [5] | [6] | [7] | [8] | [9]

COC(=O)C(Cl)C(=O)OC
inactive: [10] | [1] | [2] | [4] | [5] | [6] | [8] | [9] | [11]

C[C@]12CCC(=O)C=C1CC[C@@H]1[C@H]3CC[C@](C)(O)[C@@]3(C)CC[C@@H]12
inactive: [4] | [8]
active: [1] 34.7 µM | [3] 28.6 µM | [5] 25.5 µM | [11] 38.9 µM

O=C(CCCN1CCC2(CC1)C(=O)NCN2c1ccccc1)c1ccc(F)cc1
inactive: [10] | [1] | [2] | [4] | [6] | [8] | [9] | [11]

O=C1c2ccccc2C(=O)C1C(=O)C(c1ccccc1)c1ccccc1
inactive: [10] | [1] | [3] | [4] | [6] | [8] | [9] | [11]

CC(=O)C1CCOC1=O (stereo unspecified)
inactive: [10] | [1] | [2] | [4] | [5] | [6] | [8] | [9] | [11]

CN1CCC(O)(c2ccc(F)cc2)C(C(=O)c2ccc(F)cc2)C1 (stereo unspecified)
inactive: [1] | [2] | [3] | [4] | [5] | [6] | [7] | [8] | [9] | [11]

CC(C)(C)NCC(O)c1ccccc1Cl (stereo unspecified)
inactive: [1] | [2] | [3] | [4] | [5] | [6] | [8] | [9] | [11]

CCCOC(=O)c1cncn1C(C)c1ccccc1 (stereo unspecified)
inactive: [10] | [1] | [2] | [4] | [5] | [6] | [8] | [9] | [11]

CCCCCCCCCC(=O)O[C@H]1CC[C@H]2[C@@H]3CCC4=CC(=O)CC[C@@H]4[C@H]3CC[C@]12C
inactive: [1] | [2] | [3] | [4] | [5] | [6] | [8] | [9] | [11]

C[C@]12Cc3cn[nH]c3C[C@@H]1CC[C@@H]1[C@@H]2CC[C@@]2(C)[C@H]1CC[C@]2(C)O
inactive: [4] | [6] | [8] | [9]

C=CCC1(C(C)CC)C(=O)NC(=O)NC1=O (stereo unspecified)
inactive: [1] | [2] | [4] | [5] | [6] | [8] | [9]

CC1(C)C(C=C(Cl)Cl)C1C(=O)OC(C#N)c1cccc(Oc2ccccc2)c1 (stereo unspecified)
inactive: [1] | [2] | [4] | [5] | [6] | [7] | [8] | [9] | [11]

COc1cccc2c1C(=O)c1c(O)c3c(c(O)c1C2=O)C[C@@](O)(C(=O)CO)CC3OC1CC(N2CCOC(OC)C2)C(O)C(C)O1 (stereo partly specified)
active: [10] 0.0217 µM | [1] 0.0266 µM | [3] 0.0692 µM | [4] 0.0596 µM | [5] 0.0347 µM | [6] 0.0841 µM | [7] 0.0211 µM | [11] 0.0944 µM | [12] 0.0147 µM | [13] 0.0233 µM | [14] 0.0037 µM | [15] 0.0465 µM | [16] 0.0329 µM | [17] 0.0066 µM
inactive: [9]

C[C@@H]1CC2=CC(=O)CC[C@@H]2[C@H]2CC[C@@]3(C)[C@@H](CC[C@]3(C)O)[C@@H]21
inactive: [10] | [1] | [2] | [4] | [6] | [7] | [8] | [9] | [11]

COP(=S)(OC)SCN1C(=O)c2ccccc2C1=O
inactive: [10] | [2] | [3] | [4] | [5] | [6] | [7] | [8] | [9]

O=C1OC(CCN2CCCCC2)OC1(c1ccccc1)c1ccccc1 (stereo unspecified)
inactive: [4] | [5] | [6] | [8] | [9] | [11]
active: [2] 4.73 µM

CCN[C@H](C)Cc1cccc(C(F)(F)F)c1
inactive: [1] | [2] | [4] | [5] | [6] | [7] | [8] | [9] | [11]

CCN(CC)CCc1c[nH]c2ccccc12
inactive: [1] | [2] | [4] | [6] | [8] | [9]
active: [10] 37 µM

O=C(Nc1ccc(Br)cc1)c1cc(Br)cc(Br)c1O
inactive: [4] | [8]
active: [10] 34.4 µM | [1] 9.44 µM | [3] 27.6 µM | [5] 21.9 µM | [7] 33.5 µM

C[C@]12CCC(=O)C=C1CC[C@@H]1[C@@H]2CC[C@@]2(C)[C@H]1CC[C@]2(C)O
not listed: [3] | [5] | [7] | [11] | [14] | [16]
inactive: all other assays above
